In PubChem BioAssay (NCI):
About 83,000 compounds went through this panel and 20% of them were active in at least one assay; those are over-represented in the sample as a whole.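 Values shown are percent growth following 48 h exposure of cells in 96-well plates to a single concentration of compound; below 10 was considered active.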 Active and inactive are the calls of the source.

Experiments:
Test in all cases: NCI-60 one-dose screen, 48 h (100 = growth as untreated, 0 = no growth, -100 = all killed)
Conditions in all cases: 10 µM unless noted
[1] = test system: NCI-H23 lung
[2] = test system: NCI-H226 lung
[3] = test system: NCI-H322M lung
[4] = test system: HOP-62 NSCLC
[5] = test system: NCI-H460 lung
[6] = test system: HOP-92 NSCLC
[7] = test system: NCI-H522 lung
[8] = test system: A549/ATCC NSCLC
[9] = test system: 786-0 renal
[10] = test system: COLO 205 colon
[11] = test system: DU-145 prostate
[12] = test system: K-562 leukemia
[13] = test system: MALME-3M melanoma
[14] = test system: MDA-MB-231 breast
[15] = test system: RXF 393 renal
[16] = test system: SF-268 CNS
[17] = test system: SF-295 CNS
[18] = test system: SF-539 CNS
[19] = test system: UACC-257 melanoma
[20] = test system: M14 melanoma

Measured: growth

Cc1ccc(C(=O)C[n+]2cccc3c4ccccc4ccc32)cc1
inactive: [1] 27.4% | [2] 36.3% | [3] 43.3% | [4] 36.1% | [7] 22.1% | [8] 23.8% | [9] 34.4% | [11] 35.7% | [13] 10.4% | [14] 24.2% | [16] 42.8% | [17] 23.4% | [18] 25.5% | [20] 17.6%
active: [5] 4.31% | [6] -8.04% | [10] 5.75% | [12] 8.04% | [15] 5.94% | [19] 5.16%

O=C(Nc1ccc(S(=O)(=O)N2CCCCC2)cc1)C(Cl)Cl
inactive: [1] 103% | [2] 127% | [3] 114% | [4] 108% | [5] 108% | [6] 116% | [7] 98.4% | [8] 104% | [9] 98.9% | [10] 120% | [11] 104% | [12] 111% | [13] 99.3% | [14] 109% | [15] 115% | [16] 105% | [17] 106% | [18] 107% | [19] 101% | [20] 112%

COc1cc(C2CC(c3ccc(Cl)cc3)=Nc3c(N)nc(N)nc3N2)ccc1Oc1nc(Nc2ccc(F)cc2)nc(N(C)C)n1 (stereo not given)
inactive: [1] 76.6% | [2] 60.9% | [3] 93.8% | [4] 74.1% | [5] 13.5% | [6] 12.6% | [7] 38.9% | [8] 47.2% | [9] 38.2% | [10] 55.4% | [11] 60% | [13] 54.1% | [14] 23.8% | [16] 52.2% | [17] 53.3% | [18] 63.7% | [19] 47.9% | [20] 43.2%
active: [12] 8.16% | [15] -4.44%

N#C/C(=C/c1ccc([N+](=O)[O-])cc1)c1nnc(NC(=O)c2ccc(-n3c(=O)[nH]c4ccccc4c3=O)cc2)s1
inactive: [1] 91.9% | [2] 87.8% | [3] 97.5% | [4] 85.6% | [5] 79.2% | [6] 101% | [7] 108% | [8] 102% | [9] 104% | [10] 122% | [11] 83.1% | [12] 103% | [13] 91.6% | [14] 89.5% | [15] 87.9% | [16] 110% | [17] 100% | [18] 93.6% | [19] 105% | [20] 120%

COc1ccc(N=Nc2c(N)nn3c(N)c(C#N)c(-c4ccc(C)cc4)nc23)cc1
inactive: [1] 62.9% | [2] 54.7% | [3] 78.7% | [4] 63.6% | [5] 26.6% | [6] 19.4% | [7] 48.9% | [8] 43.3% | [9] 80.9% | [10] 85.6% | [11] 42.2% | [12] 36.1% | [13] 93.7% | [14] 42.4% | [15] 65.1% | [16] 67.5% | [17] 58.1% | [18] 52.4% | [19] 92.7% | [20] 61.6%

COc1ccc2[nH]c(=O)c(CSc3ccccc3Nc3nccc(-c4ccc(C(F)(F)F)cc4)n3)cc2c1
active: [7] 0.553% | [9] -4.97% | [15] -41.2% | [17] 5.31% | [18] 0.901%
inactive: [1] 30.7% | [2] 18.7% | [3] 67.4% | [4] 53.6% | [5] 17.4% | [6] 26.7% | [8] 18.5% | [10] 27.8% | [11] 27.3% | [12] 19.5% | [13] 47.4% | [14] 31.6% | [16] 19.5% | [19] 50.3% | [20] 52.3%

COc1ccc(-c2cc(C(=O)Oc3ccc(C=O)cc3OC)nn2-c2ccc(S(C)(=O)=O)cc2)cc1
inactive: [1] 96% | [2] 104% | [3] 106% | [4] 104% | [5] 105% | [6] 110% | [7] 68.3% | [8] 105% | [9] 113% | [10] 133% | [11] 110% | [12] 96.1% | [13] 105% | [14] 94.3% | [15] 122% | [16] 103% | [17] 110% | [18] 106% | [19] 115% | [20] 117%

O=C(Cc1c(-c2ccccc2[N+](=O)[O-])n(-c2ncnc3c2c(-c2ccccc2)c(-c2ccccc2)n3Cc2ccccc2)[nH]c1=O)c1ccc(Cl)c(Cl)c1
inactive: [2] 24.7% | [3] 42.7% | [4] 49.3% | [5] 15.9% | [8] 25.6% | [9] 36.2% | [10] 43.1% | [11] 32.2% | [12] 12% | [14] 33.5% | [15] 31.7% | [16] 30.9% | [18] 38.2% | [19] 11.5% | [20] 14.6%
active: [1] 9.58% | [6] -3.98% | [7] -10.1% | [13] -12.6% | [17] 3.25%

N#CC1=C(c2ccco2)Nc2c(c(-c3ccccc3)nn2-c2ccccc2)C12C(=O)Nc1ccc(Br)cc12 (stereo not given)
active: [5] 1.16% | [8] 1.5% | [18] -33%
inactive: [1] 70.6% | [2] 67.2% | [3] 86.9% | [4] 10.5% | [6] 52.4% | [7] 31.8% | [9] 43.4% | [10] 86.9% | [11] 70.5% | [12] 21.2% | [13] 90.7% | [14] 33.2% | [15] 70.2% | [16] 49.1% | [17] 72.5% | [19] 73.1% | [20] 42%

COc1ccc2[nH]c(O)c(N=Nc3nc(-c4ccc(Br)cc4)cs3)c2c1
active: [1] -6.52% | [2] -36.4% | [4] -10.1% | [5] -35.4% | [6] -34.4% | [8] -41.3% | [9] -81.3% | [10] -13.2% | [13] -36.3% | [15] -64.2% | [17] 9.66% | [18] -68.4%
inactive: [3] 28.2% | [7] 19.1% | [11] 16% | [12] 17.9% | [14] 35.7% | [16] 30.5% | [19] 30.3% | [20] 14.4%

CC1=C(C(=O)Nc2ccccc2)C(c2cccc3ccccc23)n2c(nc3ccccc32)N1 (stereo not given)
active: [2] -39.8% | [4] -61.9% | [6] 1.76% | [9] 6.29%
inactive: [1] 76.7% | [3] 44% | [5] 27.6% | [7] 63.6% | [8] 28.2% | [10] 95.2% | [11] 29% | [12] 82.9% | [13] 43.8% | [14] 53.8% | [15] 13.9% | [16] 19.8% | [17] 32.2% | [18] 43.8% | [19] 45.1% | [20] 65.7%

COc1ccc(C2=Nc3c(N)nc(N)nc3NC(c3ccc(Oc4nc(Nc5ccc(F)cc5)nc(N(C)C)n4)c(OC)c3)C2)cc1 (stereo not given)
inactive: [1] 88.4% | [2] 77.4% | [3] 104% | [4] 82.5% | [5] 71% | [6] 16.6% | [7] 88% | [8] 75.5% | [9] 52.6% | [10] 91.6% | [11] 68.8% | [12] 29.5% | [13] 83.1% | [14] 43.3% | [15] 12.1% | [16] 61.6% | [17] 85.7% | [18] 71.9% | [19] 70.5% | [20] 93.4%

CC(C)CN1C(=O)/C(=C\C(=O)c2cc3ccccc3oc2=O)c2ccccc21
inactive: [1] 90.5% | [2] 83.5% | [3] 96.7% | [4] 97.9% | [5] 103% | [6] 104% | [7] 31.5% | [8] 109% | [9] 105% | [10] 26.8% | [11] 98.3% | [13] 59% | [14] 87.5% | [15] 85.4% | [16] 106% | [17] 105% | [18] 102% | [19] 106% | [20] 85%
active: [12] 1.97%

COc1cncc(-c2ccc3ncnc(N4CCc5ccc(Cl)cc54)c3c2)c1
inactive: [2] 31.8% | [4] 51.3% | [5] 51.8% | [7] 36.6% | [8] 29.9% | [10] 38.4% | [11] 24.6% | [12] 12.6% | [13] 44.2% | [14] 29.4% | [16] 46.7% | [17] 20.3% | [18] 33.2% | [19] 63.5%
active: [1] 8.73% | [3] -2.19% | [6] -56.9% | [9] -74.2% | [15] -18.1% | [20] -52.4%

Cc1ccc(NC(=O)N/N=C/c2c[nH]c3ccccc23)c(C)c1
inactive: [1] 12.6% | [2] 12.6% | [3] 42% | [4] 34.4% | [6] 16.3% | [8] 14.9% | [11] 12.9% | [12] 10.5% | [13] 52.8% | [14] 21.1% | [16] 11.8% | [19] 46.5% | [20] 12.5%
active: [5] 5.78% | [7] -36.8% | [9] -18.4% | [10] -51.5% | [15] -12.3% | [17] 5.78% | [18] -5.67%
